Results taken from PubChem BioAssay (Tox21).
Results filed as inconclusive are left out. Where a call stands in place of a potency, no number is given. Active and inactive are the calls of the source. Calls come from the whole dose curve.

What follows are compounds tested against Beta-2 adrenergic receptor (Homo sapiens) (UniProt P07550) (assay: Adrenergic beta2 receptor (ADRB2) small molecule antagonists, cell-based qHTS assay (AID 1963592; note: nearly all actives have a fitted effect of over 50% in size)). Details: CHO-ADRB2 cells, isoproterenol-stimulated cAMP HTRF ratio, 0.5 h; series mostly up to 92.4 µM.
Beta-2 adrenergic receptor (Homo sapiens), sequence (P07550 whole entry, looked up): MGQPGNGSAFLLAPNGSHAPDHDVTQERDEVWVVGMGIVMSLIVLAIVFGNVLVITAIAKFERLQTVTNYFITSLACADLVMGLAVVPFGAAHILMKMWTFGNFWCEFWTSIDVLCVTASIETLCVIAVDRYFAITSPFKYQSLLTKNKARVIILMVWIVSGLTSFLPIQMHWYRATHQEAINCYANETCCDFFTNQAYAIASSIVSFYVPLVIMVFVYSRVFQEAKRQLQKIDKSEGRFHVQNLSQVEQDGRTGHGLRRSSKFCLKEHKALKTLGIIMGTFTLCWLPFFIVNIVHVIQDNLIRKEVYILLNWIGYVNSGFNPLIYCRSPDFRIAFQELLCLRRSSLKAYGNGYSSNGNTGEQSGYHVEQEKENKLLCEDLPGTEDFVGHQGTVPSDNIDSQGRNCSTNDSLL
Text: U.S. Tox21 Program National Center for Advancing Translational Sciences [NCATS] Division of Preclinical Innovation [DPI] U.S. Environmental Protection Agency [EPA] National Institutes of Environmental Health Sciences [NIEHS] National Toxicology Program [NTP] U.S. Food and Drug Administration [FDA] Tox21 Assay Overview: Beta adrenergic receptors (Beta-ARs) belong to the G-protein coupled receptor (GPCR) superfamily, includes three subtypes - beta1, beta2, and beta3. Beta1-AR is the predominant receptor subtype expressed in the heart, and beta2-AR is expressed in the kidney, lung, blood vessel and in the heart, and beta3 is found in the adipocytes. Beta1 and 2 ARs couple to Gs protein and elevate cyclic adenosine mono phosphate (cAMP), which activates protein kinase A and leads to the downstream signaling responsible for the physiological actions. Beta-AR agonists or antagonists are the most prescribed therapeutic agents for heart failure and asthma, and these were one of the first target receptors for the rational drug design. Tox21 10K compound library was screened using the cAMP-Gs dynamic assay (Cisbio Bioassays, Shelton, CT) to identify agonists/antagonists of the Gs-coupled human adrenergic, beta2 receptor (ADRB2) in the CHO-ADRB2 cell line (Codex BioSolutions, Inc. Gaithersburg, MD), which stably over-expresses ADRB2. The principle of cAMP-Gs dynamic assay is based on HTRF technology, which facilitates the fluorescence resonance energy transfer (FRET) between donor Europium cryptate and acceptor d2-labeled cAMP. The cAMP generated within cells competes with the red acceptor, d2-labled cAMP, for binding to the monoclonal anti-cAMP-cryptate (Europium donor). An increase in intracellular cAMP leads to the disruption of FRET signal, and the signal is inversely proportional to the cAMP concentration. Propranolol HCl (Sigma-Aldrich, St. Louis, MO) was used as a positive control in the screening.
Tox21 Assay Protocol Summary: CHO-ADRB2 cells were dispensed at 1,000/well in 4uL assay medium into white/solid 1536-well plates (Greiner Bio-One North America Inc., Monroe, NC) using a Multidrop Combi dispenser (ThermoFisher Scientific, Waltham, MA). The assay plates were incubated at 37C and 5% CO2 for an overnight (18-20hr). Then positive control and test compounds dissolved in DMSO were transferred to the assay plates at 23nL using a Pintool station (Wako, San Diego, CA). Following the compound and positive control transfer, 1uL agonist-stimulation mix containing 1nM Isoproterenol HCl, 100uM IBMX and 25uM Ro-20-1724 was added to each well of the assay plates using BioRAPTR Flying Reagent Dispenser (FRD, Beckman Coulter, Brea, CA). The assay plates were incubated at room temperature for 0.5hr. Then 2.5ul each d2-labled cAMP and anti-cAMP-cryptate solutions were added separately to each well of the assay plates using an FRD and the assay plates were incubated at room temperature for 1hr. The fluorescence signal was measured at two different wavelengths (665nm and 615nm) using an Envision plate reader (Perkin Elmer, Shelton, CT). Data were expressed as the ratio of 665 nm/615 nm.

Q: `Cc1ncsc1CCO` was tested. Which Potency did it give?
A: inactive

Q: How did the activity change, negative = inhibition turn out when `C[Si](C)=O` was run?
A: -1.43% [at 8.39 µM] (inactive)

Q: Which Potency does the source give for `COc1cc(Cl)ccc1Cl` here?
A: inactive

Q: `Cc1ccc(O)c([N+](=O)[O-])c1` was tested. Which Potency did it give?
A: inactive

Q: For `COc1ccc(Cl)cc1C`, which Potency is on record?
A: inactive

Q: For `CSc1ccc(C(=O)c2[nH]c(=O)[nH]c2C)cc1`, which Potency is on record?
A: inactive

Q: For `CCCOC(C)=O`, which Potency is on record?
A: inactive

Q: For `C/C=C/C(=O)C1=C(C)C=CCC1(C)C`, which Potency is on record?
A: inactive

Q: For `Cc1ccc(C2OC[C@@H]3OC(c4ccc(C)cc4)O[C@H]([C@H](O)CO)[C@@H]3O2)cc1` (stereo not given in full), which Potency is on record?
A: inactive

Q: How did the Potency turn out when `CCCCCCC(C)(C)C(=O)O` was run?
A: inactive

Q: `CCCC(=O)OCC(COC(=O)CCC)OC(=O)CCC` was tested. Which Potency did it give?
A: inactive

Q: How did the Potency turn out when `Cc1ccc(C(C)(C)C)cc1` was run?
A: inactive

Q: How did the Potency turn out when `Cc1cc(O)cc(C)c1Cl` was run?
A: inactive

Q: How did the Potency turn out when `N[C@H]1C(O)O[C@H](CO)[C@@H](O)[C@@H]1O` (stereo not given in full) was run?
A: inactive

Q: Which Potency does the source give for `FC(F)(F)c1ccccc1` here?
A: inactive

Q: With `C[C@]12CCC(=O)C=C1CC[C@@H]1[C@@H]2[C@@H](O)C[C@@]2(C)[C@H]1CC[C@]2(O)C(=O)CO` as the compound, how does the Potency read?
A: inactive

Q: `C=C(C)C(=O)NCCC[N+](C)(C)C` was tested. Which Potency did it give?
A: inactive

Q: With `Nc1cc([N+](=O)[O-])ccc1O` as the compound, how does the Potency read?
A: inactive

Q: With `CN(CC1(C)CCCO1)S(=O)(=O)c1ccc(Cl)c(S(N)(=O)=O)c1` (stereo not given) as the compound, how does the Potency read?
A: inactive

Q: For `C=CC(=O)CCCCC`, which Potency is on record?
A: inactive

Q: For `CC[C@]12CCCN3CCc4c(n(c5ccccc45)[C@@](O)(C(=O)OC)C1)[C@@H]32`, which Potency is on record?
A: inactive

Q: With `Cc1ccc(C(C)C)cc1O` as the compound, how does the Potency read?
A: inactive

Q: `O=S(=O)(O)c1ccccc1` was tested. Which Potency did it give?
A: inactive

Q: `O=C(O)[C@H](O)[C@@H](O)[C@H](O[C@@H]1O[C@H](CO)[C@H](O)[C@H](O)[C@H]1O)[C@H](O)CO` was tested. Which Potency did it give?
A: inactive

Q: `O=C(CCNNC(=O)c1ccncc1)NCc1ccccc1` was tested. Which Potency did it give?
A: inactive

Q: `CC(C)CCCCCOC(=O)CS` was tested. Which Potency did it give?
A: inactive

Q: For `CCCCC(CC)COC(=O)CCCCCCCC(=O)OCC(CC)CCCC` (stereo not given), which Potency is on record?
A: inactive

Q: How did the Potency turn out when `C/C(=C1\CCOC(=O)S1)N(C=O)Cc1cnc(C)nc1N` was run?
A: inactive

Q: How did the Potency turn out when `[Cl][In]([Cl])[Cl]` was run?
A: inactive

Q: How did the Potency turn out when `c1ccc2c(c1)CCC2` was run?
A: inactive

Q: For `Cc1ccc(S(=O)(=O)NC(=O)NC2CCCC2)cc1`, which Potency is on record?
A: inactive

Q: With `COc1ccc2cccc(CCNC(C)=O)c2c1` as the compound, how does the Potency read?
A: inactive

Q: How did the Potency turn out when `CCCCOC(=O)C(=O)OCCCC` was run?
A: inactive

Q: `C=CCOCC(CC)(CO)COCC=C` was tested. Which Potency did it give?
A: inactive

Q: Which Potency does the source give for `CC(C)[C@H]1CC[C@@H](C)CC1=O` here?
A: inactive

Q: How did the Potency turn out when `C[C@@H]1CCC[C@H](C)N1CCCC(O)(c1ccccc1)c1ccccn1` (stereo not given in full) was run?
A: inactive

Q: For `CC1CNCC(C)O1` (stereo not given), which Potency is on record?
A: inactive

Q: How did the activity change, negative = inhibition turn out when `C=CCCCCCCCCCCC` was run?
A: -1.18% [at 8.39 µM] (inactive)

Q: With `CSc1nnc(C(C)(C)C)c(=O)[nH]1` as the compound, how does the Potency read?
A: inactive

Q: Which Potency does the source give for `CCN1C(=O)c2ccccc2C1Nc1ccc(OCCN2CCCCC2)cc1` (stereo not given) here?
A: inactive
